Data published in the OligoGym collection.
Also: reference of the scale not given here.

The sequences below were run against EPDR1 (assay: pooled miR-30 sensor sort-seq; sequence = guide strand). Conditions: shRNA.
Sequence TACGAGGGAACTCTAGTCCTGG has a sensor-assay potency score (higher = more potent) of -0.607.
For TAGAGGAATAATTACTTCCTAT, the sensor-assay potency score (higher = more potent) was -0.811.
Sequence TATTCAAATAATCTCTTGCAGG has a sensor-assay potency score (higher = more potent) of -0.781.
TCAATCTGAAACATCACTCCAT gave a sensor-assay potency score (higher = more potent) of 1.13.
Sequence TAGCATTCACATCTTGACTAGT has a sensor-assay potency score (higher = more potent) of 0.0481.
In the case of TATCACACTGTAGTTTATGGTA, the sensor-assay potency score (higher = more potent) is reported as -0.596.
Work on TTAGGAGACAATAGTCTCCTGA yielded a sensor-assay potency score (higher = more potent) of -0.95.
TAGGATCTAGCTGACTTTCTGT gave a sensor-assay potency score (higher = more potent) of 0.667.
For TAGTCTCATATCCATCTCCAGC, the sensor-assay potency score (higher = more potent) was -1.45.

What follows are sequences tested against EPGN in the same assay as above. Conditions: shRNA.
With TAATAGTAATCCAACACCAATC the sensor-assay potency score (higher = more potent) was -1.34.
With TAAGAATCCACAGCATATGAAG the sensor-assay potency score (higher = more potent) was -1.16.
TATGTTGTCAGCTTGCTGGGCT showed a sensor-assay potency score (higher = more potent) of 0.572.
In the case of TTTCTCTAGCTCATGGTGGAAT, the sensor-assay potency score (higher = more potent) is reported as -1.09.
Work on AACCACTTAATAGTAATCCAAC yielded a sensor-assay potency score (higher = more potent) of -1.22.
Work on ATAACCAGTAAAACACCTGCAG yielded a sensor-assay potency score (higher = more potent) of -0.113.
Work on TTCTATGTTGTCAGCTTGCTGG yielded a sensor-assay potency score (higher = more potent) of -0.845.
TGCAGTAACTGTTATGATCTTC gave a sensor-assay potency score (higher = more potent) of -0.113.
TTGAATAAAAGATAGACTGATA was tested, and the sensor-assay potency score (higher = more potent) was -0.413.
In the case of TTGGAGGTGTTACAGTCACGGC, the sensor-assay potency score (higher = more potent) is reported as -1.5.
In the case of TAACCAGTAAAACACCTGCAGA, the sensor-assay potency score (higher = more potent) is reported as -1.05.
TTTCATAAGAATCCACAGCATA showed a sensor-assay potency score (higher = more potent) of -0.859.

The sequences below were run against EPHA6 in the same assay as above. Conditions: shRNA.
TATCAAGCAACACAACTTGGTT gave a sensor-assay potency score (higher = more potent) of -0.642.
Sequence ATTTCTTGTAGAAAACACGGAC has a sensor-assay potency score (higher = more potent) of -0.586.
TACAGTTGTTGTATCAAGCAAC gave a sensor-assay potency score (higher = more potent) of 0.0165.
Work on TGTATCAAGCAACACAACTTGG yielded a sensor-assay potency score (higher = more potent) of -0.401.
For TTGGCTTGAATTTAATTCCGTG, the sensor-assay potency score (higher = more potent) was 0.00331.
TTTCTGACTGTAGCCACTGTAT showed a sensor-assay potency score (higher = more potent) of -1.06.
With TTCAGCTCGGAAATAACCCTTT the sensor-assay potency score (higher = more potent) was -0.23.
Work on TTCCATTACATTACATACCTGG yielded a sensor-assay potency score (higher = more potent) of 0.0947.
In the case of TTTTCTGAGCTGCATCACGGGA, the sensor-assay potency score (higher = more potent) is reported as -0.977.
TTTCTTACAGATTACACTGTAT gave a sensor-assay potency score (higher = more potent) of -0.425.
TTACAGATTACACTGTATGTGA gave a sensor-assay potency score (higher = more potent) of 0.175.

Each sequence was assayed against EPHA8 in the same assay as above. Conditions: shRNA.
With TACATCTTGGGTGTGTCCCGCT the sensor-assay potency score (higher = more potent) was -0.241.
For TTGACGGATCACCACCACCTGG, the sensor-assay potency score (higher = more potent) was -1.47.
In the case of TCCAGAGTCACTGATGTCCCAT, the sensor-assay potency score (higher = more potent) is reported as -0.773.
For TAGCTGAGGTCACAGTGGCAGG, the sensor-assay potency score (higher = more potent) was -1.64.
Sequence TTGTCCTTCTCGTAGTACTTGA has a sensor-assay potency score (higher = more potent) of -0.781.
For ATGAGCGTCAGGCAGATCCAGA, the sensor-assay potency score (higher = more potent) was -1.66.
Sequence TCTCGTAGTACTTGATCTCATA has a sensor-assay potency score (higher = more potent) of -1.09.
With TTTCCCGGTCTCCACCTCCATG the sensor-assay potency score (higher = more potent) was -1.71.
